Assay results reported in PubChem BioAssay AID686979 (National Center for Advancing Translational Sciences (NCATS), 2013).
Out of some 420,000 compounds screened, about 50,000 (12%) were called active. About 26% were inconclusive and are not listed. Calls follow the shape of the dose curve; as a rule, active = well fitted inhibition curve with a large enough effect; inconclusive = small, poorly fitted or top-dose-only effect; inactive = flat fitted curve, though single readings scatter. For the sample, actives were picked, then their nearest neighbours and some compounds at random.

Test: qHTS for Inhibitors of human tyrosyl-DNA phosphodiesterase 1 (TDP1): qHTS in cells in presence of CPT; also: nearly all actives have a fitted effect of over 55% in size
Conditions: chicken DT40 Tdp1-/-;hTDP1 cells + 20 nM CPT, ATP luminescence, 48 h; series mostly up to 46.2 µM; activity change, negative = growth inhibition: at the top concentration
Method in brief: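 Cell growth measured by CellTiter-Glo luminescence after a minimum 48 h, 37 C compound exposure with 20 nM CPT in Tdp1-knockout DT40 cells stably expressing hTDP1, seeded 400/well; qHTS titration format.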
% is scaled to controls: 0 for no effect and ±100 for the full control effect; potency is read from the fitted curve at half-maximal effect.

Row | SMILES | activity change, negative = growth inhibition | Potency
1 | COc1ccccc1CNC(=O)COC(=O)c1sc(C)nc1C | -9.67% (inactive) | 
2 | COc1ccc(C(O)C(O)(C(=O)OC(C)C)c2ccc(C)cc2)cc1 (stereo not drawn) | -4.68% (inactive) | 
3 | Cc1cccc(C(=O)Nc2ccc(Oc3cnccn3)cc2)c1 | -11.8% (inactive) | 
4 | COc1cc(/C=C/C(=O)OCC(=O)NCCCc2ccccc2)ccc1O | -9.29% (inactive) | 
5 | O=C(CN1CCN(c2ncccn2)CC1)Nc1ccccc1C(F)(F)F | -23.1% (inactive) | 
6 | Cc1ccccc1NC(=O)Cc1nc(COC(=O)c2cccnc2Cl)cs1 | -26.9% (inactive) | 
7 | CC(=O)Nc1ccc(NC(=O)COc2ccc(S(=O)(=O)NC(C)c3ccccc3)cc2)cc1 (stereo not drawn) | -5.71% (inactive) | 
8 | COc1ccc(Nc2cc(Cl)ccc2C(=O)O)cn1 | -2.52% (inactive) | 
9 | CN(C)C(=O)c1cccc(-c2cnc3c(NC=O)cc(-c4ccc(F)cc4)cn23)c1 |  | 6.51 µM (active)
10 | CC(C)(C)NC(=O)C(CCc1ccccc1)n1c(=O)c(-c2ccccc2)nc2ccccc21 (stereo not drawn) |  | 5.17 µM (active)
11 | O=C(c1nnc(-c2ccc(Cl)cc2)o1)C1CCCC1 | 3.3% (inactive) | 
12 | CCCOc1ccc(Cc2c(O)nc(N)[nH]c2=O)cc1C | -0.484% (inactive) | 
13 | O=C(CN1CCSCC1)N/N=C/c1ccc(F)cc1F | 0.367% (inactive) | 
14 | COc1ccc(C(=O)Nc2cccnc2)cc1C(=O)Nc1cccnc1 | -4.05% (inactive) | 
15 | CCn1c(SCC(=O)N/N=C/C=C/c2ccccc2[N+](=O)[O-])nnc1-c1ccccc1 | -26.3% (inactive) | 
16 | CCCCc1nnc(NC(=O)CSc2nc(N)cc(=O)[nH]2)s1 | -1.51% (inactive) | 
17 | Nc1c(-c2ccccc2)nnn1Cc1ccccc1 | -18.3% (inactive) | 
18 | COc1ccc(C(C)=O)cc1COc1ccc(Cl)c(C)c1 |  | 10.3 µM (active)
19 | CCc1noc(C)c1C(=O)N1CCCC(N2CCN(c3ccc(F)cc3)CC2)C1 (stereo not drawn) | -15.5% (inactive) | 
20 | CC(=O)c1c(-c2ccccc2)c2ccccc2[nH]c1=O | 14.5% (inactive) | 
21 | CCOc1ccccc1N(CC(=O)Nc1ccccc1C(=O)OC)S(C)(=O)=O | -2.34% (inactive) | 
22 | CN(Cc1ccccc1F)C(=O)C(Cc1ccccc1)NC(=O)c1ccccc1 (stereo not drawn) |  | 29.1 µM (active)
23 | COc1cccc(-n2c(=S)sc3c(=O)n(-c4ccccc4C)c(SCC(=O)O)nc32)c1 | 22% (inactive) | 
24 | O=S1(=O)CC(N2CCN(CCO)CC2)CN1C1CCCC1 (stereo not drawn) | -2.16% (inactive) | 
25 | CN(C(=O)COC(=O)c1nc(Cl)ccc1Cl)C1CCS(=O)(=O)C1 (stereo not drawn) | 4.88% (inactive) | 
26 | Cc1cc(C)n(CCC(=O)N2CCN(S(=O)(=O)c3ccc(C)c(C)c3)CC2)n1 |  | inactive
27 | COc1ccc(-c2nc(SCC(=O)N3CCCC3)n[nH]2)cc1 | -4.75% (inactive) | 
28 | CN(C)c1ccc(/C=N/NC(=O)c2ccc(Cn3cc(Br)cn3)o2)cc1 | 22% (inactive) | 
